Test results reported in PubChem BioAssay (NCATS).
Values joined by “and” are separate entries in the source; they are usually repeats but may differ in a detail not shown here. Identical values can stand only once. Results filed as inconclusive are left out. Active and inactive are the calls of the source. Unless noted, the call rests on the fitted dose curve; in most records, active means well fitted curve in the direction sought with a large enough effect; inconclusive means small, poorly fitted or top-dose-only effect, or another doubt; inactive means no such curve, though single readings can be large; an effect the other way counts as inactive or inconclusive.

Target: Cytochrome P450 2C9 (Homo sapiens) (UniProt P11712)
Test: Cytochrome P450 family 2 subfamily C member 9 (CYP2C9) small molecule antagonists: luciferase biochemical (cell-free) qHTS assay (AID 1645842; active means well fitted curve in the direction sought with a large enough effect in the repeat runs; an effect the other way counts as inactive or inconclusive; further: nearly all actives have a fitted effect of over 55% in size)
Settings: P450-Glo CYP2C9 enzyme assay, luciferin luminescence; series mostly up to 57.4 µM; activity change, negative = inhibition: at the top concentration
How it was run: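 P450-Glo CYP2C9 system: proluciferin substrate with enzyme in mix containing 0.4% BSA, 10 min at room temperature, then NADPH regeneration solution added and incubated 1 h at 37C. Detection reagent stopped reaction; luminescence read after 20 min as RLU.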
On the % scale 0 is the no-effect control and ±100 the full control effect; potency means the concentration at half of the fitted maximal effect.

Sequence of Cytochrome P450 2C9 (Homo sapiens) (P11712 whole entry, looked up): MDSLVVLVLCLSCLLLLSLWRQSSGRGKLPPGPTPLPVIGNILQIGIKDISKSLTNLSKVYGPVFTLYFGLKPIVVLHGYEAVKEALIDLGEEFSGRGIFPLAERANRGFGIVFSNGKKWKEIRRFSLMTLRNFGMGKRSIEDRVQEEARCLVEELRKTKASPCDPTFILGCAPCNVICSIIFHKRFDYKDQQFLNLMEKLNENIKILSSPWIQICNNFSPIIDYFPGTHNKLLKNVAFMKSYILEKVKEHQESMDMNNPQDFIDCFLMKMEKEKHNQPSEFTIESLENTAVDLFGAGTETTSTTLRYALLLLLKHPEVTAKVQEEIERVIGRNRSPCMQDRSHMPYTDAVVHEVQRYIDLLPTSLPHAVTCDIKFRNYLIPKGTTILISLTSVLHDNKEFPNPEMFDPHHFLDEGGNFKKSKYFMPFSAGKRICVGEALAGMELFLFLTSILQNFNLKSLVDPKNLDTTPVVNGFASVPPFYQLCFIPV

SMILES | Potency | activity change, negative = inhibition
CNC1CCC(N(Cc2cccc(-c3ccncc3)c2)C(=O)c2sc3ccccc3c2Cl)CC1 (configuration not stated) | 10.7 µM (active) | –
CNC(=O)c1c(-c2ccc(F)cc2)oc2cc(N(CCO)S(C)(=O)=O)c(C3CC3)cc12 | 10.7 µM (active) | –
O=C(CC12CC3CC(CC(C3)C1)C2)Nc1cccc2nc(NCCNCCO)ccc12 | – | 10.2% (inactive)
Cc1ccccc1C(C(=O)NC1CCCCC1)N(C(=O)CNc1ccc(C#N)cc1)c1cccc(F)c1 (configuration not stated) | 1.34 µM (active) | –
c1cc(OCCN2CCCCC2)cc(-c2n[nH]c3ccc(-c4ncn[nH]4)cc23)c1 | – | -2.15% (inactive)
CC(C)C[C@@H](C(=O)N[C@H](C(=O)OC1CCCC1)c1ccccc1)[C@H](O)C(=O)NO | 5.35 µM (active) | –
CN(C)c1nc(Cc2ccc(NC(=O)c3ccc(C(F)(F)F)cc3)cc2)nc(N(C)C)c1CC(=O)O | – | -4.23% (inactive)
CCC(=O)N1CCN(c2ccc(-n3c(=O)ccc4cnc5ccc(-c6cnc7ccccc7c6)cc5c43)cc2C(F)(F)F)CC1 | 10.7 µM (active) | –
CCn1c(-c2nonc2N)nc2cncc(CNC3CCNCC3)c21 | – | 1% (inactive)
C[C@@]1(c2cc(-c3cncnc3)c(F)cc2F)CCSC(N)=N1 | 16.9 µM (active) | –
COc1cc(Nc2nc3ccccc3nc2NS(=O)(=O)c2ccc(NC(=O)c3ccc(C)c(OC)c3)cc2)cc(OC)c1 | 7.56 µM (active) | –
Cc1cn([C@@H]2C[C@@H](O)[C@H](CO)O2)c(=O)[nH]c1=O | – | -14.9% (inactive)
Clc1ccc(C2(c3ccc(-c4cn[nH]c4)cc3)CCNCC2)cc1 | 1.2 µM (active) | –
Cc1cnc(Nc2cccc(CN3CCOCC3)c2)nc1Nc1cccc(S(=O)(=O)NC(C)(C)C)c1 | 5.35 µM (active) | –
Cc1nn(Cc2ccccc2Cl)c(C)c1CN(C)CC(O)COc1ccc(Cl)cc1 (configuration not stated) | – | 5.33% (inactive)
CCc1cccc(CC)c1NC(=O)N1Cc2[nH]nc(NC(=O)c3ccc(N4CCN(C)CC4)cc3)c2C1 | – | -2.4% (inactive)
Nc1ccc(-c2ccc3ncc4ccc(=O)n(-c5cccc(C(F)(F)F)c5)c4c3c2)cn1 | 2.13 µM (active) | –
CC(C)(C)c1nc(-c2cccc(NS(=O)(=O)c3c(F)cccc3F)c2F)c(-c2ccnc(N)n2)s1 | 6.74 µM (active) | –

SMILES | Potency | activity change, negative = inhibition
Cc1ccccc1C(=O)c1ccc(Nc2ccc(Br)cc2N)cc1Cl | 10.7 µM (active) | –
NS(=O)(=O)c1cc(Cl)c(Cl)c(S(N)(=O)=O)c1 | – | 82.9% (inactive)
Cc1cccc2c1CC[C@H](CN1CCC(c3c(Cl)cccc3Cl)CC1)C[C@@H]2O | 9.52 µM (active) | –
Cn1cnc(-c2cc3nccc(Oc4ccc(NC(=S)NC(=O)Cc5ccccc5)cc4F)c3s2)c1 | 1.9 µM (active) | –
COc1cc2nccc(Oc3ccc(NC(=O)Nc4cc(C)on4)c(Cl)c3)c2cc1OC | 19 µM (active) | –
CN1CCC(COc2cnc(-c3cccc(Cn4nc(-c5cccc(C#N)c5)ccc4=O)c3)nc2)CC1 | 16.9 µM (active) | –
O=C(c1ccc(C(=O)N2CCC(N3CCCC3)CC2)c(Nc2ccccc2)c1)N1CCC(N2CCCC2)CC1 | – | -13.9% (inactive)
Cc1cnc(CNC(=O)c2c(=O)c3ccc(N4CCCN(C)CC4)nc3n3c2sc2ccccc23)cn1 | – | 6.75% (inactive)
CNC(=O)c1ccc2c(C(=Nc3cccc(CN(C)C)c3)c3ccccc3)c(O)[nH]c2c1 | – | -35.4% (inactive)
O=C(Nc1ccc(OC(F)(F)F)cc1)c1sccc1NCc1ccnc2ccccc12 | 7.56 µM (active) | –
CC(C)CNc1ccnc(NCc2csc(-c3ccccc3)n2)n1 | 10.7 µM (active) | –
CCN1CCN(c2ccc(Nc3cc(N(C)C(=O)Nc4c(Cl)c(OC)cc(OC)c4Cl)ncn3)cc2)CC1 | 23.9 µM (active) | –
CN1CCN(c2cccc(Nc3nc4c(-c5ccc(S(C)(=O)=O)cc5)cccn4n3)c2)CC1 | 12 µM (active) | –
Cn1c(=O)c(-c2c(Cl)cccc2Cl)cc2cnc(Nc3cccc(C(=O)O)c3)nc21 | – | -5.43% (inactive)
CNC(=O)c1cc(Oc2ccc(NC(=O)Nc3ccc(Cl)c(C(F)(F)F)c3)c(F)c2)ccn1 | 9.52 µM (active) | –
CCN1C[C@H](C)n2c(c(O)c3c(=O)n(Cc4ccc(F)c(Cl)c4)nc(C(=O)NC)c32)C1=O | 8.49 µM (active) | –
COc1ccc(CCC(=O)Nc2nc3ccc(Cl)cc3s2)cc1OC | 6.01 µM (active) | –
NS(=O)(=O)c1ccc(Nc2nc(OCC3CCCCC3)c3[nH]cnc3n2)cc1 | 26.8 µM (active) | –

System: not listed separately
Test: Primary qHTS for inhibitors of nuclear receptor binding SET domain protein 2 (NSD2) in an isogenic RCH-ACV NSD2 p.E1099K mutant (9B) (AID 1645876); further: nearly all actives have a fitted effect of over 70% in size
Settings: RCH-ACV (leukaemia line) NSD2 E1099K (9B) viability, CellTiter-Glo, 72 h; series mostly up to 44.9 µM; activity change, negative = viability loss: at the top concentration

SMILES | Potency | outcome | activity change, negative = viability loss
CNC1CCC(N(Cc2cccc(-c3ccncc3)c2)C(=O)c2sc3ccccc3c2Cl)CC1 (configuration not stated) | 5.15 µM (active) and 9.34 µM (active) | – | –
CNC(=O)c1c(-c2ccc(F)cc2)oc2cc(N(CCO)S(C)(=O)=O)c(C3CC3)cc12 | inactive | – | –
O=C(CC12CC3CC(CC(C3)C1)C2)Nc1cccc2nc(NCCNCCO)ccc12 | 20.9 µM (active) | – | –
Cc1ccccc1C(C(=O)NC1CCCCC1)N(C(=O)CNc1ccc(C#N)cc1)c1cccc(F)c1 (configuration not stated) | – | inactive | –
c1cc(OCCN2CCCCC2)cc(-c2n[nH]c3ccc(-c4ncn[nH]4)cc23)c1 | 16.6 µM (active) | – | –
CC(C)C[C@@H](C(=O)N[C@H](C(=O)OC1CCCC1)c1ccccc1)[C@H](O)C(=O)NO | 14.8 µM (active) | – | –
CN(C)c1nc(Cc2ccc(NC(=O)c3ccc(C(F)(F)F)cc3)cc2)nc(N(C)C)c1CC(=O)O | – | inactive | –
CCC(=O)N1CCN(c2ccc(-n3c(=O)ccc4cnc5ccc(-c6cnc7ccccc7c6)cc5c43)cc2C(F)(F)F)CC1 | 13.3 nM (active) and 12.9 nM (active) | – | –
CCn1c(-c2nonc2N)nc2cncc(CNC3CCNCC3)c21 | 12.9 µM (active) | – | –
C[C@@]1(c2cc(-c3cncnc3)c(F)cc2F)CCSC(N)=N1 | inactive | – | –
COc1cc(Nc2nc3ccccc3nc2NS(=O)(=O)c2ccc(NC(=O)c3ccc(C)c(OC)c3)cc2)cc(OC)c1 | – | inactive | –
Cc1cn([C@@H]2C[C@@H](O)[C@H](CO)O2)c(=O)[nH]c1=O | – | – | 6.67% (inactive)
Clc1ccc(C2(c3ccc(-c4cn[nH]c4)cc3)CCNCC2)cc1 | 3.65 µM (active) and 3.72 µM (active) | – | –
Cc1cnc(Nc2cccc(CN3CCOCC3)c2)nc1Nc1cccc(S(=O)(=O)NC(C)(C)C)c1 | 0.515 µM (active) | – | –
Cc1nn(Cc2ccccc2Cl)c(C)c1CN(C)CC(O)COc1ccc(Cl)cc1 (configuration not stated) | 18.6 µM (active) | – | –
CCc1cccc(CC)c1NC(=O)N1Cc2[nH]nc(NC(=O)c3ccc(N4CCN(C)CC4)cc3)c2C1 | 817 nM (active) and 1.18 µM (active) | – | –
Nc1ccc(-c2ccc3ncc4ccc(=O)n(-c5cccc(C(F)(F)F)c5)c4c3c2)cn1 | 14.8 nM (active) and 23.1 nM (active) | – | –
CC(C)(C)c1nc(-c2cccc(NS(=O)(=O)c3c(F)cccc3F)c2F)c(-c2ccnc(N)n2)s1 | 5.9 µM (active) | – | –

SMILES | Potency | outcome | activity change, negative = viability loss
Cc1ccccc1C(=O)c1ccc(Nc2ccc(Br)cc2N)cc1Cl | 16.6 µM (active) and 5.78 µM (active) | – | –
NS(=O)(=O)c1cc(Cl)c(Cl)c(S(N)(=O)=O)c1 | – | inactive | –
Cc1cccc2c1CC[C@H](CN1CCC(c3c(Cl)cccc3Cl)CC1)C[C@@H]2O | 10.3 µM (active) | – | –
Cn1cnc(-c2cc3nccc(Oc4ccc(NC(=S)NC(=O)Cc5ccccc5)cc4F)c3s2)c1 | 5.15 µM (active) and 2.95 µM (active) | – | –
COc1cc2nccc(Oc3ccc(NC(=O)Nc4cc(C)on4)c(Cl)c3)c2cc1OC | 649 nM (active) and 3.72 µM (active) | – | –
CN1CCC(COc2cnc(-c3cccc(Cn4nc(-c5cccc(C#N)c5)ccc4=O)c3)nc2)CC1 | 11.8 µM (active) and 16.3 µM (active) | – | –
O=C(c1ccc(C(=O)N2CCC(N3CCCC3)CC2)c(Nc2ccccc2)c1)N1CCC(N2CCCC2)CC1 | inactive | – | –
Cc1cnc(CNC(=O)c2c(=O)c3ccc(N4CCCN(C)CC4)nc3n3c2sc2ccccc23)cn1 | 0.152 µM (active) | – | –
CNC(=O)c1ccc2c(C(=Nc3cccc(CN(C)C)c3)c3ccccc3)c(O)[nH]c2c1 | 16.3 µM (active) and 13.2 µM (active) | – | –
O=C(Nc1ccc(OC(F)(F)F)cc1)c1sccc1NCc1ccnc2ccccc12 | 16.6 µM (active) and 14.6 µM (active) | – | –
CC(C)CNc1ccnc(NCc2csc(-c3ccccc3)n2)n1 | 5.9 µM (active) | – | –
CCN1CCN(c2ccc(Nc3cc(N(C)C(=O)Nc4c(Cl)c(OC)cc(OC)c4Cl)ncn3)cc2)CC1 | – | – | -27% (inactive)
CN1CCN(c2cccc(Nc3nc4c(-c5ccc(S(C)(=O)=O)cc5)cccn4n3)c2)CC1 | 2.06 µM (active) and 5.9 µM (active) | – | –
Cn1c(=O)c(-c2c(Cl)cccc2Cl)cc2cnc(Nc3cccc(C(=O)O)c3)nc21 | – | – | 9.76% (inactive)
CNC(=O)c1cc(Oc2ccc(NC(=O)Nc3ccc(Cl)c(C(F)(F)F)c3)c(F)c2)ccn1 | 14.5 µM (active) | – | –
CCN1C[C@H](C)n2c(c(O)c3c(=O)n(Cc4ccc(F)c(Cl)c4)nc(C(=O)NC)c32)C1=O | inactive | – | –
COc1ccc(CCC(=O)Nc2nc3ccc(Cl)cc3s2)cc1OC | – | – | -6.51% (inactive)
NS(=O)(=O)c1ccc(Nc2nc(OCC3CCCCC3)c3[nH]cnc3n2)cc1 | 13.2 µM (active) | – | –
